For this assay, the target named is furin, P09958. Put plainly: furin cleavage Z-score vs untreated control; higher = more cleavage, active = 3.5 or more, inactive = 1 or less, 8 variable residues between constant flanks. In outline:
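Cleavage by purified furin was measured on 8-mer peptides fused to a cDNA oligonucleotide and held on magnetic beads by their N-terminus. Reactions (0.01 ml, 1:10 enzyme:substrate) ran 7.5, 15 or 30 min in 50 mM HEPES pH 7.5 with CaCl2 and NaCl. Released DNA was adapter-tagged by PCR and sequenced, with read counts giving abundance. Log counts versus furin-free reactions were lowess-adjusted and scaled by median absolute deviation to give the cleavage Z-score.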

Some of the results follow. The hit rate among all sequences tested is not known here.

Chain of furin, P09958 (P09958 whole entry, the tested form may be a part): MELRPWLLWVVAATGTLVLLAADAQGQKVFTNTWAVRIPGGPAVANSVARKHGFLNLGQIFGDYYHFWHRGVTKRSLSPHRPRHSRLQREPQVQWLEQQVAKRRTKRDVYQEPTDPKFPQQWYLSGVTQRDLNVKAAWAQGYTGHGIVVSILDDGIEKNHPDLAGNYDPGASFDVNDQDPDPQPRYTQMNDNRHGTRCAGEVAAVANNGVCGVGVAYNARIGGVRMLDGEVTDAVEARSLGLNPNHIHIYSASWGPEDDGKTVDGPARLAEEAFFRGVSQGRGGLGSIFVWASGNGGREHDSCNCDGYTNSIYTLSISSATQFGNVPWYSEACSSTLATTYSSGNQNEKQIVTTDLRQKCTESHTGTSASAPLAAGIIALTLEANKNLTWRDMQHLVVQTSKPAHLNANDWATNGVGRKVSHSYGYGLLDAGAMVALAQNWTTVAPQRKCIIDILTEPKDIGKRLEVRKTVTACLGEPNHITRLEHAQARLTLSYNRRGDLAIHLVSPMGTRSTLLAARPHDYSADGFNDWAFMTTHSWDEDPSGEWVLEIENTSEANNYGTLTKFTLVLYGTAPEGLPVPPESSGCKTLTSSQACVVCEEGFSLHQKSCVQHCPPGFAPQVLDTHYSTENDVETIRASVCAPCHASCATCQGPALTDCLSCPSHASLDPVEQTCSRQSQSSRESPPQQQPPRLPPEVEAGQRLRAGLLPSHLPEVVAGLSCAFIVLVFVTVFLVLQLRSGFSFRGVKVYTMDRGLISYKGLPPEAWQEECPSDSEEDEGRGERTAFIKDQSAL

Regarding CASTVCSAHLAGNASASA [HC2510], the “furin cleavage Z-score” value reads like this: (7.5 min) 0.637 (inactive); (15 min) 0.629 (inactive); (30 min) 0.755 (inactive).

Take CAALNRRKKQAGNASASA [FS-747]: the “furin cleavage Z-score” value (7.5 min) was 3.62 (active), the “furin cleavage Z-score” value (15 min) is 5.46 (active) and the “furin cleavage Z-score” value (30 min) was 3.99 (active).

Consider CAALNRTGRSAGNASASA [FS-748], for which the “furin cleavage Z-score” value reads like this: (7.5 min) 9.18 (active); (15 min) 11.6 (active); (30 min) 9.72 (active).

Turning to CASRVRTGRSAGNASASA [FS-1417], the “furin cleavage Z-score” value runs as follows: (7.5 min) 9.44 (active); (15 min) 9.57 (active); (30 min) 7.69 (active).

As to CAMLAEQFKQAGNASASA [HC1022], the “furin cleavage Z-score” value reads like this: (7.5 min) 1.62; (15 min) -0.39 (inactive); (30 min) 0.514 (inactive).

In the case of CATCNRRKKEAGNASASA [FS-1492], the “furin cleavage Z-score” value was 0.181 (inactive) (7.5 min), 1.51 (15 min) and 1.86 (30 min).

CAELSRTGRSAGNASASA [FS-22]: the “furin cleavage Z-score” value runs as follows: (7.5 min) 3.94 (active); (15 min) 5.44 (active); (30 min) 5.19 (active).

Consider CASCSSNVSVAGNASASA [HC1553], for which the “furin cleavage Z-score” value runs as follows: (7.5 min) 1.25; (15 min) -0.606 (inactive); (30 min) 0.334 (inactive).

As to CAVVCCSDSYAGNASASA [HC2051], the “furin cleavage Z-score” value is, setting by setting: (7.5 min) -1.19 (inactive); (15 min) 0.168 (inactive); (30 min) -0.153 (inactive).

As to CAEVPCHRGSAGNASASA [HC2396], the “furin cleavage Z-score” value (7.5 min) is 0.0196 (inactive), the “furin cleavage Z-score” value (15 min) amounted to 1.61 and the “furin cleavage Z-score” value (30 min) turned out to be 1.87.

Turning to CAGSCRRARSAGNASASA [FS-1333], the “furin cleavage Z-score” value was 8.24 (active) (7.5 min), 6.66 (active) (15 min) and 7.27 (active) (30 min).

On to CAQDARRARSAGNASASA [FS-845], for which the “furin cleavage Z-score” value reads like this: (7.5 min) 6 (active); (15 min) 7.49 (active); (30 min) 7.26 (active).

CAGRRLARGSAGNASASA [HC1254]: the “furin cleavage Z-score” value (7.5 min) came out at 3.43, the “furin cleavage Z-score” value (15 min) was 4.7 (active) and the “furin cleavage Z-score” value (30 min) was 6.13 (active).

Regarding CAPYILKRGSAGNASASA [NG2], the “furin cleavage Z-score” value runs as follows: (7.5 min) 1.17; (15 min) 0.28 (inactive); (30 min) 0.586 (inactive).

Regarding CAYGLRDARSAGNASASA [FS-900], the “furin cleavage Z-score” value runs as follows: (7.5 min) -0.0484 (inactive); (15 min) -0.398 (inactive); (30 min) -0.0248 (inactive).

CAYGRRRRRSAGNASASA [FS-519]: the “furin cleavage Z-score” value runs as follows: (7.5 min) 9.52 (active); (15 min) 10.7 (active); (30 min) 8.36 (active).

Take CAVAYQATVCAGNASASA [HC954]: the “furin cleavage Z-score” value was -0.525 (inactive) (7.5 min), -0.292 (inactive) (15 min) and -0.577 (inactive) (30 min).

With CAMFDSSVLCAGNASASA [HC916], the “furin cleavage Z-score” value was -1.5 (inactive) (7.5 min), -1.04 (inactive) (15 min) and 0.432 (inactive) (30 min).

Take CADGRRFRQAAGNASASA [FS-1668]: the “furin cleavage Z-score” value was -1.15 (inactive) (7.5 min), -1.53 (inactive) (15 min) and -0.448 (inactive) (30 min).

On to CAICTTPCSGAGNASASA [HC1944], for which the “furin cleavage Z-score” value is, setting by setting: (7.5 min) -1.41 (inactive); (15 min) -0.982 (inactive); (30 min) 0.0737 (inactive).

In the case of CASTPCSVHLAGNASASA [HC2530], the “furin cleavage Z-score” value is, setting by setting: (7.5 min) -0.933 (inactive); (15 min) 0.438 (inactive); (30 min) 1.38.

On to CALHVWIPPLAGNASASA [HC589], for which the “furin cleavage Z-score” value by setting is: (7.5 min) 1.25; (15 min) 1.42; (30 min) 0.509 (inactive).

With CARSGRSRSRAGNASASA [FS-1926], the “furin cleavage Z-score” value is -0.645 (inactive) (7.5 min), -0.505 (inactive) (15 min) and -1.41 (inactive) (30 min).

Consider CARSGRRRRSAGNASASA [FS-88], for which the “furin cleavage Z-score” value was 5.85 (active) (7.5 min), 5.32 (active) (15 min) and 4.99 (active) (30 min).

For CASRRRRARSAGNASASA [FS-872], the “furin cleavage Z-score” value reads like this: (7.5 min) 8.77 (active); (15 min) 9.73 (active); (30 min) 7.27 (active).

Regarding CAAWRHRARSAGNASASA [HC1620], the “furin cleavage Z-score” value by setting is: (7.5 min) 0.0962 (inactive); (15 min) 1.9; (30 min) 1.59.

For the sequence CAIPKRLRRSAGNASASA [FS-35], the “furin cleavage Z-score” value was 1.85 (7.5 min), 0.768 (inactive) (15 min) and 1.2 (30 min).

For CAGRRRRHRSAGNASASA [FS-532], the “furin cleavage Z-score” value runs as follows: (7.5 min) 9.48 (active); (15 min) 10.3 (active); (30 min) 6.94 (active).

For the sequence CAPPRRLRRSAGNASASA [FS-841], the “furin cleavage Z-score” value runs as follows: (7.5 min) 5.16 (active); (15 min) 4.08 (active); (30 min) 3.48.

As to CARSGAPTYSAGNASASA [HC421], the “furin cleavage Z-score” value reads like this: (7.5 min) 0.424 (inactive); (15 min) -0.13 (inactive); (30 min) -0.882 (inactive).

Regarding CAILNAASLAAGNASASA [HC537], the “furin cleavage Z-score” value by setting is: (7.5 min) -1.87 (inactive); (15 min) -0.982 (inactive); (30 min) 0.861 (inactive).

Consider CATTPCYGSWAGNASASA [HC77], for which the “furin cleavage Z-score” value runs as follows: (7.5 min) 0.0798 (inactive); (15 min) 1.4; (30 min) -0.0858 (inactive).

On to CALAHGVRVLAGNASASA [HC236], for which the “furin cleavage Z-score” value runs as follows: (7.5 min) 0.101 (inactive); (15 min) 1.37; (30 min) 0.879 (inactive).

As for CAPPWRLRRSAGNASASA [FS-1383], the “furin cleavage Z-score” value (7.5 min) was 9.19 (active), the “furin cleavage Z-score” value (15 min) was 9.31 (active) and the “furin cleavage Z-score” value (30 min) is 7.39 (active).

Consider CAPPRRRRRSAGNASASA [FS-948], for which the “furin cleavage Z-score” value by setting is: (7.5 min) 8.33 (active); (15 min) 8.78 (active); (30 min) 7.37 (active).

In the case of CAPPRRRARSAGNASASA [FS-72], the “furin cleavage Z-score” value is 11.2 (active) (7.5 min), 10.8 (active) (15 min) and 7.57 (active) (30 min).

With CARSTRDRRSAGNASASA [FS-1273], the “furin cleavage Z-score” value was 11.6 (active) (7.5 min), 13.1 (active) (15 min) and 9.03 (active) (30 min).

On to CAPTDPRRRSAGNASASA [HC215], for which the “furin cleavage Z-score” value is 0.57 (inactive) (7.5 min), 3.28 (15 min) and 0.563 (inactive) (30 min).

Consider CASDPCSAHLAGNASASA [HC2491], for which the “furin cleavage Z-score” value runs as follows: (7.5 min) -0.0824 (inactive); (15 min) 0.0077 (inactive); (30 min) 0.561 (inactive).

As for CAFTPCSAHLAGNASASA [HC2467], the “furin cleavage Z-score” value (7.5 min) is -2.12 (inactive), the “furin cleavage Z-score” value (15 min) is -1.48 (inactive) and the “furin cleavage Z-score” value (30 min) was -1.08 (inactive).

On to CATTPCSKSWAGNASASA [HC1894], for which the “furin cleavage Z-score” value (7.5 min) was 0.86 (inactive), the “furin cleavage Z-score” value (15 min) was -0.828 (inactive) and the “furin cleavage Z-score” value (30 min) was 1.43.

For the sequence CALVGAPLGGAGNASASA [HC230], the “furin cleavage Z-score” value reads like this: (7.5 min) 0.473 (inactive); (15 min) 0.0326 (inactive); (30 min) -0.438 (inactive).

CAEYPCHRPSAGNASASA [HC2329]: the “furin cleavage Z-score” value was -1.31 (inactive) (7.5 min), -1.61 (inactive) (15 min) and 0.059 (inactive) (30 min).

CAWWRRRRRSAGNASASA [FS-1503]: the “furin cleavage Z-score” value is 12.2 (active) (7.5 min), 12.2 (active) (15 min) and 8.61 (active) (30 min).

Take CAWLIRRRRSAGNASASA [FS-1180]: the “furin cleavage Z-score” value was 13.7 (active) (7.5 min), 13.5 (active) (15 min) and 11.2 (active) (30 min).

Regarding CAFYNRRRRSAGNASASA [FS-528], the “furin cleavage Z-score” value (7.5 min) was 10.4 (active), the “furin cleavage Z-score” value (15 min) is 10.5 (active) and the “furin cleavage Z-score” value (30 min) is 8.75 (active).

For the sequence CARSTRDVQAAGNASASA [FS-3212], the “furin cleavage Z-score” value is, setting by setting: (7.5 min) 6.84 (active); (15 min) 7.38 (active); (30 min) 6.15 (active).

Values taken from the supplement of paper PMC3545927.
